Results: PubChem BioAssay AID1259249 (Broad Institute, 2017)
“And” between values parts separate entries of the source, which are not always exact repeats. Identical values can stand only once. About 220 (0.26%) of roughly 86,000 compounds were called active.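 The calls were made as follows: active = mean growth activity at or below -80% and every replicate also at or below -80%; inconclusive = mean at or below -80% but some replicate above -80%; inactive = mean growth activity above -80%.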 The sample as a whole holds a higher share of actives than the screen did.

Experiment: blockers of Clostridium difficile growth – HTS, primary screen (AID 1259249);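 also: 0% = DMSO wells and -100% = levofloxacin 16 µg/mL wells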
Settings: Clostridium difficile clinical isolate growth, OD600, 24 h; hits give low values; screened at 16 µg/mL (by protocol)

Growth activity, negative = inhibition, inactive:
CN1C(=O)c2cc(NC(=O)C3CC3)ccc2OC[C@@H]2O[C@H](CC(=O)NCC3CCCCC3)CC[C@@H]21 -3.31%
O=C(C1CCCCC1)N1C[C@@H]2N[C@H](C1)C2c1ccc(-c2cccc(F)c2)cc1 (stereo not given in full) 56.1% and 10.9%
O=C(C[C@H]1C[C@@H]2c3cc(NC(=O)C4CCOCC4)ccc3O[C@@H]2[C@H](CO)O1)NCC1CC1 -3.84%
O=C(c1cnccn1)N1CC2(C1)[C@H](c1ccccc1)[C@H](CO)N2C(=O)c1ccccc1 -0.792%
CS(=O)(=O)N1[C@H](C#N)[C@H](c2ccccc2-c2ccc(F)cc2)[C@@H]1CO 7%
CO[C@@H]1CN(C)C(=O)c2cc(NC(=O)C3CCC3)ccc2OC[C@H](C)N(Cc2ccccn2)C[C@H]1C -0.0418%
COc1ccc2c3c(n(C)c2c1)[C@@H](CO)N(C(=O)Nc1ccccc1F)CC31CCN(C(=O)c2ccccc2F)CC1 -1.72%
COCC(=O)N1CC2(C1)[C@@H](c1ccc(-c3cccc(F)c3)cc1)[C@@H](CO)N2C(=O)COC -0.178%
O=C(C1CCOCC1)N1CC2(C1)[C@H](c1ccccc1)[C@H](CO)N2Cc1ccc(Cl)cc1 -1.43%
CCCC#Cc1ccc([C@@H]2[C@@H](C#N)N(C(=O)C3CC3)[C@H]2CO)cc1 -16.8%
CO[C@H]1CN(C)C(=O)c2ccc(NC(=O)C3CCCC3)cc2OC[C@H](C)N(C(=O)CC2CC2)C[C@@H]1C -4%
CO[C@H]1O[C@H](CO)[C@@H](OC(=O)Nc2ccc(C(F)(F)F)cc2)[C@H](OC(=O)Nc2ccc3c(c2)OCO3)[C@H]1OC(=O)Nc1ccc2c(c1)OCO2 16.4%
O=C(N[C@H]1CC[C@H](CCNS(=O)(=O)c2ccc(F)cc2)O[C@H]1CO)c1cccc(F)c1 -5.13%
O=C(Cc1cccnc1)N1CC(=O)N2[C@@H](CO)[C@H](c3ccc(C#CC4CC4)cc3)[C@@H]2C1 -8.63%
COc1ccc2c3c([nH]c2c1)[C@H](CO)N(Cc1nccs1)CC31CCN(C(=O)C2CCC2)CC1 -4.33%
N#C[C@@H]1[C@H](c2ccc(C#CC3CCCCC3)cc2)[C@@H](CO)N1S(=O)(=O)c1ccccc1 -14.1%
CCC(=O)N1CC(=O)N2[C@@H](CO)[C@H](c3ccc(C#CC4CCCC4)cc3)[C@@H]2C1 -2.43%
CC(=O)N1[C@H](CNC(=O)CN(C)C)[C@H](c2ccc(C3=CCCC3)cc2)[C@@H]1CO -3.19%
O=C(C1CCC1)N1C[C@H]2[C@@H](c3ccccc31)[C@H](CO)N2C(=O)Nc1cccc(F)c1 -2.73%
CNC(=O)C[C@H]1CC[C@H]2[C@H](COc3ccc(NC(=O)Nc4ccc(F)cc4)cc3C(=O)N2C)O1 -3.32%
O=C(C[C@@H]1C=C[C@@H](NS(=O)(=O)c2ccccc2)[C@H](CO)O1)N1CCN(c2ccccc2)CC1 0.541%
C/C=C/c1ccccc1[C@H]1[C@@H](C#N)N(C(C)=O)[C@@H]1CO -2.31%
CCCNC(=O)N1CC2(C1)[C@@H](c1ccccc1)[C@@H](CO)N2C(=O)CC1CC1 -0.374%
CCCC(=O)Nc1ccc2c(c1)C(=O)N(C)[C@H]1CC[C@@H](CC(=O)NCC(F)(F)F)O[C@@H]1CO2 4.45%
N[C@@H]1CC[C@H](CCn2cc(C3CC3)nn2)O[C@@H]1CO 5.59%
CC(=O)N1CC[C@@H]2[C@H](CO)Nc3ccc(C#Cc4ccccc4F)cc3[C@@H]21 -13.8%
C[C@@H]1CN([C@@H](C)CO)C(=O)c2cc(-c3cccnc3)cnc2O[C@@H]1CN(C)C(=O)C1CC1 4.12%
O=C(Nc1ccc(F)cc1)N1C[C@@H]2[C@H](c3ccccc31)[C@H](CO)N2Cc1ccccc1 3.9%
C[C@H]1CN([C@@H](C)CO)C(=O)c2cc(C#CC3CCCCC3)cnc2O[C@@H]1CN(C)C(=O)Cc1ccccn1 -14%
C[C@@H]1CN([C@H](C)CO)C(=O)c2cc(NC(=O)Nc3ccc(C(F)(F)F)cc3)ccc2O[C@@H](C)CCCCO[C@@H]1CN(C)Cc1ccc(C(F)(F)F)cc1 0.541%
C/C=C/c1ccc([C@@H]2[C@@H](CO)N(C(=O)c3ccccc3)C23CN(C(C)=O)C3)cc1 -2.56%
O=C(NC1CCCC1)N1CC(=O)N2[C@H](C1)[C@H](c1ccc(/C=C/c3ccccc3)cc1)[C@@H]2CO -1.1%
O=C(C[C@H]1CC[C@H]2[C@@H](COC[C@@H](O)CN2CC2CCCC2)O1)NCC1CC1 -1.93%
CO[C@@H]1CN(C)C(=O)c2cc(NC(=O)Nc3cccc(Cl)c3)ccc2OC[C@@H](C)N(C)C[C@@H]1C -2.08%
COc1cccc(S(=O)(=O)N(C)C[C@@H]2Oc3ncc(-c4cccc(C(=O)N(C)C)c4)cc3C(=O)N([C@H](C)CO)C[C@H]2C)c1 -3.2%
C[C@H]1CN([C@@H](C)CO)C(=O)c2cc(C#CC3CCCC3)cnc2O[C@@H]1CN(C)C(=O)Cc1ccccn1 -9.22%
O=C(c1ccncc1)N1C[C@H]2[C@@H](c3ccccc31)[C@H](CO)N2Cc1ccc(F)cc1 -10.6%
C/C=C/c1ccc([C@@H]2[C@H](CO)N(CCC(F)(F)F)C23CN(C(=O)CC)C3)cc1 8.71%
CO[C@@H]1CN(C)C(=O)c2ccc(NC(=O)NC(C)C)cc2OC[C@@H](C)N(C)C[C@H]1C -0.836%
O=C(C1CCC1)N1CC(=O)N2[C@@H](CO)[C@@H](c3ccc(C#Cc4cccc(F)c4)cc3)[C@@H]2C1 -12.4%
